Experiment [1] is described as follows: Cell Viability - Hek293 (AID 427;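 active = compounds whose dose-response curve shows a full or clear partial loss of cell viability, called from curve shape rather than a numeric limit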;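 also: potency is read from the fitted curve at half-maximal effect; cells exposed to compound for 40 hours at 37 °C before reading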). The settings on record: qHTS. The gist of the method: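 Luminescent ATP content (CellTiter-Glo, 20 min at room temperature) was measured after a 40 hr, 37 °C compound exposure of HEK293 cells. AC50 values came from Hill-equation fits of qHTS concentration-response data normalized to DMSO and 100 uM tamoxifen.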
(In qHTS, concentration-response curves come from the screen itself.)

Experiment [2] is described as follows: Cell Viability - NIH 3T3 (AID 541).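 Also: cells exposed to compound for 40 hours; plate controls were DMSO alone for no effect and tamoxifen positive control for full effect; nearly all actives have a fitted effect of over 25% in size.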 The following applies: NIH 3T3 cell viability, qHTS; activity change, negative = cytotoxicity: at 92.2 µM (top of the series). The gist of the method:
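qHTS format; 40 hr compound exposure, 37 °C; CellTiter-Glo luminescence (cellular ATP) read-out after 20 min at RT. Decrease in ATP = cytotoxicity; AC50 from standard Hill fit.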

Experiment [3] is described as follows: Cell Viability - H-4-II-E (AID 543).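 Also: cells exposed to compound for 40 hours; nearly all actives have a fitted effect of over 35% in size.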 Also: potency is read from the fitted curve at half-maximal effect. Put shortly: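 qHTS, rat hepatoma H-4-II-E, 1500 cells/well; 40 hr compound exposure, 37 °C; CellTiter-Glo ATP luminescence after 20 min RT; AC50 by standard Hill fit.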
A short description of experiment [4]: Cell Viability - LYMP2-011 (AID 969).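 Also: cells exposed to compound for 24 hours; 0% = DMSO only and full inhibition = 92 µM tetraoctylammonium bromide; nearly all actives have a fitted effect of over 60% in size.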 Put shortly: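 Luminescent ATP read-out (CellTiter-Glo, 30 min RT) after 24 hr compound exposure at 37 C in human lymphoblastoid cells, 2500 cells/well. Decreasing ATP indicates cytotoxicity; AC50 from standard Hill fit.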
For experiment [5], the target named is Estrogen receptor (Homo sapiens) (UniProt P03372). Nature of the experiment: qHTS assay for small molecule antagonists of estrogen receptor alpha signaling (AID 588513; active = well fitted curve in the direction sought with a large enough effect in the signal ratio, with a control signal flat, not every such curve was filed as active; the % refers to the signal ratio; also: % is scaled to controls: 0 for no effect and ±100 for the full control effect). Put shortly: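 Fluorescence from CCF4 substrate after 2 h at room temperature gave reporter activity; cells had been exposed to compound and 0.5nM 17-beta-estradiol for 18 h at 37 C. Hill-equation fitting yielded IC50 and maximal response.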
Chain of Estrogen receptor (Homo sapiens) (P03372 whole entry, looked up): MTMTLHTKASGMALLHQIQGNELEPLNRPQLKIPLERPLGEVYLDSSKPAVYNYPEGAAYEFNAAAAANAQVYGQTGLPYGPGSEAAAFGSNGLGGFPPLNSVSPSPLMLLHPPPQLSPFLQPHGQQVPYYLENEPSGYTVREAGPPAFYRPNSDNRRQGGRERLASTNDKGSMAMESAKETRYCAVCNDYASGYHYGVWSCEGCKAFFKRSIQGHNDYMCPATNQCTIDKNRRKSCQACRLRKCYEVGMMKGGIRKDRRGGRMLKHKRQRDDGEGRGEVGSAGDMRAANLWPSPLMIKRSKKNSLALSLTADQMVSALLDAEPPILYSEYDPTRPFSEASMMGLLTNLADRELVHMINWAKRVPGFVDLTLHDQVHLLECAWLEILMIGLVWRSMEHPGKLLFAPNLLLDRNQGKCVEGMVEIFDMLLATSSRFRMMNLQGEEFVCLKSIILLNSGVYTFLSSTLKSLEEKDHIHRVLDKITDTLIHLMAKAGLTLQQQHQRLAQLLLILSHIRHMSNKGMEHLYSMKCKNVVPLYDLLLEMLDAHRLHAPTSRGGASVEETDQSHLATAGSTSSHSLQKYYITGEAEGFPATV

For experiment [6] the target is unchanged. Nature of the experiment: qHTS assay for small molecule agonists of estrogen receptor alpha signaling (AID 588514; calls by dose curve;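 also: 0% = vehicle only and 100% = reference agonist; nearly all actives have a fitted effect of over 70% in size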). Put shortly: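 Read-out: CCF4 fluorescence from a beta-lactamase reporter in ER-alpha-UAS-bla HEK 293 cells after 18 hrs of compound exposure at 37 C. Normalized to 20 nM 17-beta-estradiol (100%) and DMSO (0%).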
Experiment [7] deals with Bile acid receptor (Homo sapiens) (UniProt Q96RI1). Nature of the experiment: qHTS assay for small molecule agonists of farnesoid X receptor signaling (AID 588527; calls by dose curve;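 also: 0% = vehicle basal and 100% = reference agonist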). The following applies: HEK293T FXR-UAS-bla, beta-lactamase ratio, 16 h; stronger effect = higher value. The gist of the method:
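Agonist-mode beta-lactamase reporter in GeneBLAzer FXR-UAS-bla HEK293T cells, titration up to 92 uM, 16 h exposure at 37 C, CCF4 fluorescence. Response scaled to DMSO (0%) and 100 uM chenodeoxycholic acid (100%), then Hill-fitted for EC50 and efficacy.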

Experiment [8] concerns the target Glucocorticoid receptor (Homo sapiens) (UniProt P04150). Nature of the experiment: qHTS assay for small molecule agonists of glucocorticoid receptor signaling (AID 588532; active = well fitted curve in the direction sought with a large enough effect in the signal ratio, with a control signal flat; the % refers to the signal ratio;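 also: 100% = dexamethasone at 0.1 µM and 0% = DMSO only wells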). The settings on record: HeLa MMTV-bla, beta-lactamase ratio, agonist, 18 h; stronger effect = higher value; percent of dexamethasone control, DMSO zero. Put shortly: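 HeLa GRE-bla reporter cells; 18 h compound exposure at 37 C; 2 h CCF4 loading at room temperature; fluorescence at 460 and 530 nm; EC50 by Hill equation.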

Experiment [9] has the same target. As to the kind of experiment: qHTS assay for small molecule antagonists of glucocorticoid receptor signaling (AID 588533; active = well fitted inhibition curve with a large enough effect in the signal ratio, with a control signal flat, not every such curve was filed as active; the % refers to the signal ratio; also: % is scaled to controls: 0 for no effect and ±100 for the full control effect). Put shortly: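 Antagonist-mode qHTS: compound titrations added to GRE-bla HeLa cells, then dexamethasone 2 nM final; 18 h, 37 C. CCF4 FRET fluorescence normalized to dexamethasone and DMSO; IC50 from Hill fit.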
The target in experiment [10] is Peroxisome proliferator-activated receptor gamma (Homo sapiens) (UniProt P37231). Nature of the experiment: qHTS assay for small molecule agonists of peroxisome proliferator-activated receptor gamma signaling (AID 588536; active = well fitted curve in the direction sought with a large enough effect in the signal ratio, with a control signal flat, not every such curve was filed as active; the % refers to the signal ratio;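 also: 0% = DMSO basal wells and 100% = rosiglitazone at 2 µM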). Put shortly: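 This is an agonist-mode beta-lactamase reporter assay in HEK293 PPAR-gamma-UAS-bla cells with 1% charcoal/dextran FBS. Compound titrations ran 16 h at 37 C before CCF4 detection. EC50 and efficacy are Hill fits scaled to 2 uM rosiglitazone (100%) and DMSO basal.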
Chain of Peroxisome proliferator-activated receptor gamma (Homo sapiens) (P37231 whole entry, looked up): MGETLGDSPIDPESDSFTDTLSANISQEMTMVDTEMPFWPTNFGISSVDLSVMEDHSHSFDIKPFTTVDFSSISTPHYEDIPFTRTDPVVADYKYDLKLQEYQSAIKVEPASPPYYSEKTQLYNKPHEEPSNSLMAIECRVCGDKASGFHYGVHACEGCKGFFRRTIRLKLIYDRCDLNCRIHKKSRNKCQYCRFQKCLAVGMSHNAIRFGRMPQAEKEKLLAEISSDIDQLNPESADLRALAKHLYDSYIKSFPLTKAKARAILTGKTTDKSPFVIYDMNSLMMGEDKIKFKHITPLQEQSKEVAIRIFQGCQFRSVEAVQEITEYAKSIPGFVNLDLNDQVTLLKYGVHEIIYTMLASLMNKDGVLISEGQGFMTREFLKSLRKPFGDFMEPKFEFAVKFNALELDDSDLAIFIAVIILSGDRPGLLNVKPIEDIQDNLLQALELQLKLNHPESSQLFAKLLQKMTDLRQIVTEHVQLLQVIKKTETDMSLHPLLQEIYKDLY

The target is the same in experiment [11]. Nature of the experiment: qHTS assay for small molecule antagonists of peroxisome proliferator-activated receptor gamma signaling (AID 588537; active = well fitted inhibition curve with a large enough effect in the signal ratio, with a control signal flat, not every such curve was filed as active; the % refers to the signal ratio;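 also: reporter cells co-stimulated with 50 nM rosiglitazone agonist during compound treatment; % of control where 0% means no effect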). The gist of the method: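 Read-out: CCF4 fluorescence (ex 405, em 460/530 nm) after 2 h at RT. Cells were HEK293 carrying a UAS-bla reporter and treated 16 h at 37 C with compound plus rosiglitazone (50 nM final). Normalized to rosiglitazone and DMSO.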

Experiment [12] is described as follows: qHTS assay for small molecule activators of the nuclear factor-kappa B (NF-kB) signaling pathway (AID 651749; active = well fitted activation curve with a large enough effect in the signal ratio; the % refers to the signal ratio; also: % of control where 0% means no effect). The following applies: NF-kB-bla ME-180 cells, beta-lactamase FRET ratio, 16 h; stronger effect = higher value. Put shortly: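 NF-kB-bla ME-180 cells, 2,000/well; 23 nL compound or DMSO pinned; 16 hr, 37C/5% CO2; beta-lactamase FRET read-out.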
Experiment [13] can be described thus: Cell Viability - BJ (AID 421; calls by dose curve;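 also: potency is read from the fitted curve at half-maximal effect; cells exposed to compound for 40 hours at 37 °C before readout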). The following applies: BJ fibroblast viability, qHTS. Put shortly: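 Cytotoxicity as drop in intracellular ATP (CellTiter-Glo, 20 min RT) after 40 hr compound exposure of BJ fibroblasts at 37 °C. Titrations scaled between DMSO and 100 uM tamoxifen, Hill-fitted for AC50.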
Experiment [14] is described as follows: Cellular Toxicity (caspase-3) Mesangial (AID 660).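 Also: combined caspase 3 and 7 activity read by Caspase-Glo luminescence; cells exposed to compound for 16 h before the caspase read.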 The gist of the method:
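Luminescent Caspase-Glo 3/7 readout (aminoluciferin substrate cleavage, 20 min RT) after 16 h compound exposure at 37 °C of normal human mesangial cells. Signal increase normalized between DMSO basal and 100 uM tamoxifen; Hill-equation AC50.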

The nature of experiment [15]: Cell Viability - LYMP2-025 (AID 976).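 Also: plate controls were DMSO only for no effect and tetraoctylammonium bromide control for full effect.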 The gist of the method: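 CellTiter-Glo luminescence (cellular ATP) after 24 h compound exposure at 37 C; LYMP2-025 human lymphoblastoid cells, 2500/well, complete medium. Tetraoctylammonium bromide positive control. AC50 by Hill equation fit of qHTS concentration-response.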
Experiment [16] addresses Peroxisome proliferator-activated receptor delta (Homo sapiens) (UniProt Q03181). As to the kind of experiment: qHTS assay for small molecule agonists of peroxisome proliferator-activated receptor delta signaling (AID 588534; calls by dose curve;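 also: 0% = DMSO basal wells and 100% = positive control agonist at 10 µM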). Put shortly:
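Titration series tested in agonist mode on beta-lactamase reporter cells; 18 hrs at 37 C after a 5 hr pre-incubation. Readout: CCF4 fluorescence, 2 hrs RT. Hill equation gives EC50 and maximal response.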

Experiment [17] in a line: qHTS assay for small molecule antagonists of peroxisome proliferator-activated receptor delta signaling (AID 588535; active = well fitted inhibition curve with a large enough effect in the signal ratio, with a control signal flat, not every such curve was filed as active; the % refers to the signal ratio;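 as to max response: cells co-treated with a PPAR-delta agonist as stimulator during compound exposure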). The following applies: HEK293T PPARd-UAS-bla, beta-lactamase FRET ratio, 18 h; 460 nm channel. Put shortly:
(§1)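 Beta-lactamase reporter read-out (405 nm excitation, 460/530 nm emission) after CCF4 loading for 2 hrs at RT. HEK293T PPAR-delta-UAS-bla cells, 2% charcoal/dextran FBS, compounds for 18 hrs at 37 C. Hill fit gave IC50 and efficacy.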

Experiment [18] concerns the target Peroxisome proliferator-activated receptor delta (Homo sapiens) (UniProt Q03181). The description is as above. The gist of the method:
as §1

The nature of experiment [19]: qHTS assay for small molecule agonists of the antioxidant response element (ARE) signaling pathway (AID 651741; active = well fitted activation curve with a large enough effect in the signal ratio; the % refers to the signal ratio; also: potency is read from the fitted curve at half-maximal effect; as to activation: % of control where 0% means no effect). The gist of the method:
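HepG2 ARE-bla reporter cells, 2,000/well; 5 h settle at 37 C/5% CO2; compound pin transfer (23 nL, DMSO); 16 h at 37 C; LiveBLAzer B/G FRET substrate, 2 h RT; fluorescence intensity read.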

A short description of experiment [20]: Cell Viability - MRC5 (AID 434; calls by dose curve;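 also: potency is read from the fitted curve at half-maximal effect; cells exposed to compound for 40 hours at 37 °C; potency reflects cytotoxicity seen as loss of intracellular ATP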). The settings on record: MRC5 lung fibroblast viability, qHTS. The gist of the method: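 ATP luminescence read-out (CellTiter-Glo, 20 min RT) after 40 hr, 37 °C compound exposure of 1500 MRC5 cells/well. Data normalized to DMSO (basal) and 100 uM tamoxifen (100% inhibition); AC50 from standard Hill equation.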

Where “and” joins values, the source holds several entries; their conditions need not be identical. Identical values can stand only once. Results filed as inconclusive are left out. Calls of active or inactive are those of the source. Unless noted, calls follow the shape of the dose curve; as a rule, active = well fitted curve in the direction sought with a large enough effect; inconclusive = small, poorly fitted or top-dose-only effect, or another doubt; inactive = no such curve, though single readings can be large; an effect the other way counts as inactive or inconclusive.

Chain of Glucocorticoid receptor (Homo sapiens) (P04150 whole entry, looked up): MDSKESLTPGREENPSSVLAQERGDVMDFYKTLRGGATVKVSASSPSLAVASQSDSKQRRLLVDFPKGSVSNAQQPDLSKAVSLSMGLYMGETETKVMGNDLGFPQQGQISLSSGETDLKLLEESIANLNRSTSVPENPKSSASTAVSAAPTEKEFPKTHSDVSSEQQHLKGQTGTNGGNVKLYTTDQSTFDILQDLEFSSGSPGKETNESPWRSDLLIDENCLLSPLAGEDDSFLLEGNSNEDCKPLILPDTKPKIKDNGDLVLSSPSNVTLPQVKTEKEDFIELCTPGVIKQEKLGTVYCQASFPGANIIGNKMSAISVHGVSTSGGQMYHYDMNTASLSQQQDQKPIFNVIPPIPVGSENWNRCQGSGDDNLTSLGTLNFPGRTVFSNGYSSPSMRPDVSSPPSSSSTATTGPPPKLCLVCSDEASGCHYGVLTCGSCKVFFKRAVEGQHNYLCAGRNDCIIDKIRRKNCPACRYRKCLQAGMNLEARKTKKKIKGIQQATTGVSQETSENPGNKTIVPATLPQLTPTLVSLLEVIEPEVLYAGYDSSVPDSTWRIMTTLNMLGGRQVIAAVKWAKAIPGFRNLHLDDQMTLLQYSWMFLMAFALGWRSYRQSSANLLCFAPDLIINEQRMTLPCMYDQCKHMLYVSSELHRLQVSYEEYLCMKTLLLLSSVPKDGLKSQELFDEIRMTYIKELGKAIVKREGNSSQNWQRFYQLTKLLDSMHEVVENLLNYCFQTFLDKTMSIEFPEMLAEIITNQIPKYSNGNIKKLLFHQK
Chain of Bile acid receptor (Homo sapiens) (Q96RI1 whole entry, looked up): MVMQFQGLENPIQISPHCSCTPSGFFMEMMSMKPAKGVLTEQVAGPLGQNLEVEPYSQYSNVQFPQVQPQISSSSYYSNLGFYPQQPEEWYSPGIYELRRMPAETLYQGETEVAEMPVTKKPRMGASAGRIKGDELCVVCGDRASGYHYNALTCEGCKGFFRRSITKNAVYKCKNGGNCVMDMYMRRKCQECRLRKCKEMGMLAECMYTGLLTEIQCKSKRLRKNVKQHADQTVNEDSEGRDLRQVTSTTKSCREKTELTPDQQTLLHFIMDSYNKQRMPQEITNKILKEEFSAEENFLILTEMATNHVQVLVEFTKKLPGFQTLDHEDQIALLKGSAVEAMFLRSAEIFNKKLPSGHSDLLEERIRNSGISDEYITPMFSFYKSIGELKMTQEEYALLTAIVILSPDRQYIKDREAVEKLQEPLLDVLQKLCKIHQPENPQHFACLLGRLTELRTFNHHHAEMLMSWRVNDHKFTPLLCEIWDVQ
Chain of Peroxisome proliferator-activated receptor delta (Homo sapiens) (Q03181 whole entry, looked up): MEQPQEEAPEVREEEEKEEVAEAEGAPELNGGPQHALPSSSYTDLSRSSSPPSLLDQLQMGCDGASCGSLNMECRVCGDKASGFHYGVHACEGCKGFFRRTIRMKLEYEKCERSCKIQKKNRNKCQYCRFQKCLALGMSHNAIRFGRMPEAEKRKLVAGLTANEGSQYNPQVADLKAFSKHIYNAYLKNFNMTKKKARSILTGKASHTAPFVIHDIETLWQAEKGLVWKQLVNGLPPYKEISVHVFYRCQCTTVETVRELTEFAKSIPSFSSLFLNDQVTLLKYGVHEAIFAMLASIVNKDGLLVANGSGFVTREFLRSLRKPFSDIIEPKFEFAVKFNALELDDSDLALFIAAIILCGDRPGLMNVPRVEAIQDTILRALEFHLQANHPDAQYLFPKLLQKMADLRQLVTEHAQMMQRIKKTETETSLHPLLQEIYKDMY

In the case of `Oc1cccc(Cl)c1`, in experiment [1], the Potency was > 92 µM (inactive). Besides, the Potency entry in experiment [2], in experiment [3], in experiment [4], in experiment [5], in experiment [6] and in experiment [11] was “inactive” each time. Moreover, the activation in experiment [7] was 2.65% (inactive); in [8] it was -11.4% (inactive); in experiment [12], -0.548% (inactive). Also, the outcome in experiment [9] and in experiment [10] was inactive.

Take `CCC(Cl)[N+](=O)[O-]` (centres undefined): the Potency in experiment [13] is > 92 µM (inactive). Further, the Potency result in experiment [2], in experiment [3], in experiment [4], in [15], in experiment [5] and in [6] was “inactive” in each case. Besides, the Potency entry in experiment [11] is “inactive”. The call in experiment [14], in experiment [16], in [18] and in [10] was inactive. In addition, the activation was -1.12% (inactive) in experiment [7], -1.58% (inactive) in experiment [8] and 0.0697% (inactive) in [12]. Also, in experiment [17], the max response was determined as 2.58%.

With `C=CC(=O)OCCN(C)C`, the Potency in experiment [13] and in [1] was > 92 µM (inactive) each time. For the same molecule, the Potency result in experiment [3], in experiment [4], in experiment [15] and in [19] was “inactive” throughout. Also, the activation in [8] is 1.15% (inactive); in experiment [12], -1.13% (inactive). For the same molecule, the outcome in [16], in experiment [18] and in experiment [10] was inactive. Further, the max response in experiment [17] turned out to be 29.8%.

In the case of `Oc1cc(Cl)c(Cl)c(Cl)c1`, the values for the Potency in experiment [3] and in experiment [19] were 63.1 µM (active) and 23.7 µM (active), respectively. Also, the molecule was classed as inactive in [14]. The values for the activation in [7], in experiment [8] and in [12] were 3.7% (inactive), 5.15% (inactive) and -0.357% (inactive), respectively.

On to `C=CC#N`, for which the Potency in experiment [1] and in experiment [20] was > 92 µM (inactive) throughout. The Potency entry in experiment [3], in [4], in experiment [15], in experiment [6], in experiment [11] and in experiment [19] was “inactive” throughout. Further, the call in experiment [14], in experiment [9] and in experiment [10] was inactive. In addition, the activation in experiment [8] was -6.69% (inactive); in experiment [12], -0.054% (inactive).

Turning to `Cc1cccc(N)c1C`, the Potency in [13], in experiment [1] and in experiment [20] was > 92 µM (inactive) each time. In addition, the Potency result in experiment [2], in [3], in [15], in experiment [5] and in [19] was “inactive” in each case. Further, the molecule was classed as inactive in experiment [14], in [9] and in experiment [16]. Further, the results for the activation in experiment [7] and in experiment [12] were -3.96% (inactive) and -0.847% (inactive), respectively.

Consider `O=Cc1ccc2c(c1)OCO2`, for which the Potency in [13] and in experiment [20] was > 92 µM (inactive) in each case. In addition, the Potency entry in experiment [3] and in experiment [19] was “inactive” in each case. Besides, the activation in [7] is 0.344% (inactive); in experiment [8], 1.67% (inactive); in experiment [12], -0.011% (inactive). Also, the molecule was classed as inactive in experiment [9], in experiment [16], in experiment [18] and in [10]. Further, the max response in [17] is -1.49%.

Consider `ClCc1ccccn1`, for which the Potency in [13], in [1] and in [20] was > 92 µM (inactive) throughout. The Potency result in [2], in experiment [4], in experiment [15], in experiment [5], in experiment [6] and in experiment [11] was “inactive” in each case. Moreover, in experiment [19], the Potency result is “inactive”. In addition, the molecule was classed as inactive in [14], in experiment [9], in [16] and in experiment [18]. The activation in experiment [8] is 7.32% (inactive) and 6.72% (inactive). In addition, the max response in experiment [17] came out at 3.34%.

As for `COc1ccccc1N`, the Potency in [13], in experiment [1] and in experiment [20] was > 92 µM (inactive) each time. For the same molecule, the Potency entry in [2], in experiment [3], in [15] and in experiment [11] was “inactive” throughout. The result in experiment [14] and in [10] was inactive.

These data come from PubChem BioAssay (NCATS).
